Screening data as filed in PubChem.
EBV LMP1 NFkB – Epstein-Barr LMP1 NF-kappaB reporter inhibition; LMP1-induced NF-kappaB luciferase reporter cells, luminescence; inhibition, % at 12.5 µM; 0.69% of 350,000 active; in the data active means inhibition above about 41%; inconclusive means no clear call, values can overlap the other calls;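 further: 0% = neutral control wells and 100% = reference inhibitor control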
PAX8 reporter – PAX8 transcriptional activity inhibition. inhibition, % at 12.6 µM. 1.2% of 360,000 active. RMG-I TPO-luciferase reporter, SteadyGlo, 24 h;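 active means mean replicate inhibition at least 60% with every replicate also reaching 60%; inconclusive means only one of the two criteria is met; inactive means mean below 60% and not all replicates reaching 60%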;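 further: luciferase light reporting Pax8 driven TPO promoter activity; plate controls were median of neutral control wells for no effect and mitoxantrone controls for full effect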
PGC1a acetyl inh – lowers PGC1a acetylation signal in U2OS cells. AlphaScreen anti-acetyl-lysine; with virally co-expressed GCN5 acetyltransferase. inhibition, % at 15.6 µM. 0.17% of 350,000 active;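 active means every replicate shows inhibition of at least 40%; inconclusive means mean inhibition at least 40% but some replicate below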;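 further: 0% = neutral control wells and 100% = positive control wells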
MITF TRPM1 inh – inhibitors of MITF-driven TRPM1 promoter in melanoma cells; SK-MEL-5 TRPM1 promoter luciferase, 24 h; inhibition, % at 12.5 µM; 0.83% of 330,000 active;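 active means mean inhibition across replicates of 60% or more, whatever share of single replicates reaches that level; inconclusive means some that reach 60%, reason not given; inactive means mean inhibition across replicates below 60%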
EWS-Fli block – EWS/Fli transcriptional activity inhibition; A673 NR0B1-luciferase reporter, viability-normalised; inhibition, % at 12.6 µM; 0.67% of 350,000 active; AID 651661;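 active means mean inhibition of at least 50% after viability correction, with every replicate also passing that limit; inconclusive means mean reaches 50% but only one of two replicates passes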;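 further: firefly luciferase signal divided by Alamar Blue viability fluorescence both relative to DMSO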
LGR2 antag – inhibitors of bursicon-induced Drosophila LGR2 receptor cAMP signaling; HEK293 LGR2, CRE-luciferase, bursicon-stimulated, 4 h; inhibition, % at 9.99 µM; 0.35% of 380,000 active; AID 720647;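 active means drop in luminescence signal, shown as inhibition above about 50% in the replicate tests, limit read from the data, passing the limit was not always enough; inconclusive means probably only some replicates passing the limit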;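 further: agonist challenge used bursicon conditioned medium at about half maximal strength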
An asterisk follows results filed as active; ? = inconclusive; nt = no result given; ! = repeats disagree. The list is not random: actives were taken first. Their share in the collection is about 2.2%.

SMILES | EBV LMP1 NFkB | PAX8 reporter | PGC1a acetyl inh | MITF TRPM1 inh | EWS-Fli block | LGR2 antag
COc1cccc(C#Cc2ccc3c(c2)O[C@@H](CN(C)C(=O)c2ccccn2)[C@H](C)CN([C@@H](C)CO)S3(=O)=O)c1 | nt | 73* | 16 | nt | 22 | -3
COc1ccc(S(=O)(=O)Nc2ccc3c(c2)CC(=O)N([C@H](C)CO)C[C@H](C)[C@@H](CN(C)Cc2ccc(C(F)(F)F)cc2)O3)cc1 | nt | 113* | 0 | nt | 19 | nt
C[C@@H]1CN([C@H](C)CO)C(=O)c2cccc(NC(=O)C3CCCCC3)c2O[C@@H]1CN(C)C | nt | -12 | -5 | nt | 6 | -3
COc1ccc(CN(C)C(=O)c2cccc(NC(=O)CC3SC(N4CCCCC4)=NC3=O)c2)c(OC)c1 (centres undefined) | ? | 55 | -18 | 63* | 17 | 28
O=C(Nc1cccc(Oc2ccc(C(=O)O)c(C(=O)O)c2)c1)c1ccc(-c2ccccc2)cc1 | 2 | 24 | 1 | 6 | 11 | 56*
O=C(NC(=S)Nc1cccc(S(=O)(=O)NC2=NCCC2)c1)c1cc(-c2ccco2)nc2ccccc12 | -10 | 28 | 7 | 50 | 57* | 1
COc1ccccc1CN(C)C[C@H]1OCc2ccccc2-c2c(n(C)c3ccccc23)C(=O)N([C@@H](C)CO)C[C@@H]1C | nt | 13 | 10 | nt | 0 | 1
COc1ccc(-c2cn3cc(C)ccc3n2)cc1F | 33 | 8 | -17 | 13 | -9 | 90*
CN(c1cccc(Cl)c1)S(=O)(=O)c1cccc(C(=O)Nc2nc3ccccc3[nH]2)c1 | 30 | 71* | nt | -9 | 19 | ?
O=C(NCc1ccc(F)cc1)[C@H]1[C@H](CO)[C@H]2Cn3c(cccc3=O)[C@@H]1N2C(=O)C1CC1 | nt | -17 | -4 | nt | nt | -5
O=S(=O)(N[C@H]1CC[C@@H](CCn2cc(C3CC3)nn2)O[C@@H]1CO)c1ccc(F)cc1 | nt | 12 | 0 | nt | -8 | -9
Cc1c(C)n(CC(O)CN2CCN(C)CC2)c2ccccc12 (centres undefined) | 60* | 23 | 5 | 3 | 0 | -5
O=C(C[C@H]1CC[C@@H]2[C@H](COC[C@@H](O)CN2Cc2ccccc2)O1)NCc1ccccc1Cl | nt | 0 | -4 | nt | 0 | 20
CN(C)S(=O)(=O)c1ccc2nc(NC(=O)c3cccnc3)sc2c1 | -23 | -130 | 15 | -57 | nt | nt
C[C@@H]1CN([C@@H](C)CO)C(=O)Cc2cc(NC(=O)Cc3ccccc3)ccc2O[C@H]1CN(C)Cc1ccc(Oc2ccccc2)cc1 | nt | 72* | -10 | nt | 4 | 13
O=c1nc(N/N=C/C=C/c2ccccc2)cn[nH]1 | 47* | -33 | -6 | 4 | 22 | 67*
C[C@@H]1CN([C@@H](C)CO)C(=O)c2c(c3ccccc3n2C)-c2ccccc2CO[C@H]1CN(C)Cc1ccc(-c2ccccc2)cc1 | nt | nt | -3 | nt | -6 | 23
COc1ccc(CN(C)C[C@H]2OCCCC[C@@H](C)Oc3ccc(NC(=O)Nc4ccc(F)cc4)cc3C(=O)N([C@@H](C)CO)C[C@@H]2C)cc1 | nt | 85* | -4 | nt | -12 | nt
OC[C@H]1O[C@@H](n2cnc3c(Nc4ccccc4)ncnc32)[C@H](O)[C@@H]1O | 7 | -15 | 0 | -45 | -40 | 10
CCC(=O)N1[C@H](CO)[C@@H](c2ccccc2)C12CN(CC1CCOCC1)C2 | nt | -4 | 2 | nt | 5 | 9
C[C@@H]1CN([C@H](C)CO)C(=O)c2cc(NC(=O)CCCCCC(=O)Nc3ccccc3N)ccc2O[C@@H]1CN(C)Cc1ccc(Oc2ccccc2)cc1 | nt | 71* | 1 | nt | nt | -1
O=C(NN=Cc1ccco1)C(=O)Nc1cccc(C(F)(F)F)c1 | nt | -5 | nt | nt | -6 | -14
CC(=O)c1c(C)n([O-])c2cc(F)c(F)cc2[n+]1=O | 6 | 35 | nt | 39 | 63* | -4
COc1cccc(NC(=O)N2[C@H](CO)[C@H](c3ccccc3)[C@@H]2CNC(C)C)c1 | nt | 12 | -10 | nt | 6 | 11
CCOC(=O)N1CCN(C(=O)C2CCC(=O)N(Cc3ccccc3OC)C2)CC1 (centres undefined) | 46* | -23 | 0 | nt | -10 | -7
C[C@H](CO)N1C[C@H](C)[C@@H](CN(C)C(=O)Nc2cccc(F)c2)OCc2ccccc2-c2c(n(C)c3ccccc23)C1=O | nt | nt | -5 | nt | 12 | -10
C[C@@H]1CN([C@H](C)CO)C(=O)c2cccc(NS(=O)(=O)c3cn(C)cn3)c2O[C@H]1CN(C)S(=O)(=O)c1ccccc1 | nt | -33 | 3 | nt | -9 | -6
